# According to PubChem BioAssay AID588496 (NMMLSC, 2011):
# This is one part of the list. The source made the active and inactive calls.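 The calls were made as follows: active = compounds that dim the fluorescent label, raw bead signal shifting by over 33 units between lowest and highest dose; inactive = the rest.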
# Experiment: quenchers of FAM-labeled RNA aptamer fluorescence, dose response, artefact control for GRK2 aptamer binding project, biochemical, powder set 1, flow cytometry (AID 588496)
# Settings: Bead-bound FAM RNA aptamer fluorescence quenching; MCF span: fluorescence change max-min concentration, stronger effect = higher value; fluorescence ratio to DMSO: at 11.1 µM, stronger effect = lower value
Compound,MCF span,fluorescence ratio to DMSO
O=C(CCS(=O)(=O)c1ccc(Br)cc1)NCCc1ccc(Cl)cc1,3.2,99% (inactive)
COc1ccc(Cl)cc1NC(=O)CCS(=O)(=O)c1ccc(Br)cc1,-1.1,98% (inactive)
